L3MBTL1 block: blocks human L3MBTL1. actives 0.66% (n = 230,000). Potency, µM (series often up to 57.1 µM), without a hit: top-dose activity, negative = inhibition, hits mostly inhibitors. AlphaScreen L3MBTL1–H3K9me1 peptide binding; also: % is scaled to controls: 0 for no effect and ±100 for the full control effect; nearly all actives have a fitted effect of over 60% in size
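Read-out is AlphaScreen signal from streptavidin donor and nickel chelate acceptor beads (10 ug/mL final each) bridging L3MBTL1 (50 nM) and biotinylated K9-monomethylated H3(1-15) peptide (75 nM), after 30 min compound exposure at room temperature.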
JMJD2A Tudor inh: blocks the human JMJD2A Tudor domain. AID 504339. O75164. AlphaScreen JMJD2A-Tudor / H3K4me3 peptide binding. actives 4.4% (n = 390,000). Potency, µM (titrated, usually from 114 µM), inactives show at the top dose activity change, negative = inhibition, actives largely listed as inhibitors; also: % is scaled to controls: 0 for no effect and ±100 for the full control effect; nearly all actives have a fitted effect of over 50% in size
Target sequence (O75164 whole entry, looked up, the tested form may be a part): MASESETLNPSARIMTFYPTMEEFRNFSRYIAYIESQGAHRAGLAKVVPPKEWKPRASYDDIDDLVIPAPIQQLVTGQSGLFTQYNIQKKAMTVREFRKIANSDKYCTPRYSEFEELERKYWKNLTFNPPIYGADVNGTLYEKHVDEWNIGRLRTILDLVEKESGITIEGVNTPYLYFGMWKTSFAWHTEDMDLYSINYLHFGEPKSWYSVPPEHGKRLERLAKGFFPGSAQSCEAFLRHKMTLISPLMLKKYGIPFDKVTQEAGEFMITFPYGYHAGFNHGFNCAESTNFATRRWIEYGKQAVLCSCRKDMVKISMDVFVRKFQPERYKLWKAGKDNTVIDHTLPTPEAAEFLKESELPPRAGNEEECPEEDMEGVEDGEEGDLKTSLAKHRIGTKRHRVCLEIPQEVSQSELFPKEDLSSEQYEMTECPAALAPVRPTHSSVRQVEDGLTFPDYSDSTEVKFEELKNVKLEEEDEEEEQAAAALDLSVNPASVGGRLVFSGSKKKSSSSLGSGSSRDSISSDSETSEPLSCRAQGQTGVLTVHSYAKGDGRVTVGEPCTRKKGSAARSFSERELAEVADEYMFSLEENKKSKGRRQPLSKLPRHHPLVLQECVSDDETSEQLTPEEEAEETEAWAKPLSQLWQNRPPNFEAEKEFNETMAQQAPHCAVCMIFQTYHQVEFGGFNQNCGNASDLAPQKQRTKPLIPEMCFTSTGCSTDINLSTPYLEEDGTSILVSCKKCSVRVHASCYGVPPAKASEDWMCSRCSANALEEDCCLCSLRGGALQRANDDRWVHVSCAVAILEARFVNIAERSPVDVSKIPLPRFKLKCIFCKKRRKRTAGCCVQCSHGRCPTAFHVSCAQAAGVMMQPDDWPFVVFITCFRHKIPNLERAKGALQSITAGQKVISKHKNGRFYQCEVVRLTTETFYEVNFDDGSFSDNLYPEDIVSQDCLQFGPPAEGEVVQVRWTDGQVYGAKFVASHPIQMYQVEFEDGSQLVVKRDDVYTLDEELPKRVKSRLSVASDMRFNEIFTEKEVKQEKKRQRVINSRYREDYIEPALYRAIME
G9a block: blocks human histone lysine methyltransferase G9a | G9a H3K9 monomethylation, AlphaScreen, 2 h | Potency, µM (titrated, usually from 102 µM), without a hit: top-dose activity, negative = inhibition, hits mostly inhibitors | actives 8.8% (n = 350,000) | Q96KQ7; also: % is scaled to controls: 0 for no effect and ±100 for the full control effect; nearly all actives have a fitted effect of over 75% in size
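Enzyme 20 nM + cpd, 15 min RT; add b-H3K9 pep 500 nM / SAM 20 uM; 2 h RT; anti-H3K9me1 Ab 0.5 ug/mL + SA donor / anti-rabbit acceptor beads 20 ug/mL each, 10 min; AlphaScreen read.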
BAZ2B inh: inhibitors of human BAZ2B bromodomain; AlphaScreen BAZ2B-H3K14Ac peptide displacement; actives 4.4% (n = 360,000); AID 504333; Potency, µM (doses to about 114 µM), for inactives: at the highest dose activity change, negative = inhibition, hits mostly inhibitors; also: % is scaled to controls: 0 for no effect and ±100 for the full control effect; nearly all actives have a fitted effect of over 60% in size
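Multi-concentration screen (max 110 uM) measuring displacement of acetylated histone H3 peptide from BAZ2B by AlphaScreen, using 50 nM protein, 50 nM peptide and 10 ug/mL streptavidin donor plus Ni-chelate acceptor beads.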
HP1b chromo inh: inhibitors of HP1-beta chromodomain binding to methylated histone tails. P83916. AlphaScreen HP1-beta / biotin-H3K9me3 peptide binding. Potency, µM (highest dose often 114 µM), without a hit: at the top dose activity change, negative = inhibition, hits mostly inhibitors. actives 0.56% (n = 390,000); also: nearly all actives have a fitted effect of over 70% in size
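HP1-beta protein (50 nM final) preincubated 30 min at room temperature with biotinylated H3(1-18)K9me3 peptide (50 nM) in PBS pH 7.4, 0.01% Tween-20, then compound added for 30 min. AlphaScreen streptavidin donor/nickel chelate acceptor beads (10 ug/mL final), 30 min dark, luminescence read.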
Numbers without * were called inactive; ? = inconclusive; . = no result shown; [ ] = dose if it differs, or a comment. Sampled rows, rich in hits. Any-hit rate of the full collection: about 11%. Calls follow the shape of the dose curve; as a rule, active = well fitted inhibition curve with a large enough effect; inconclusive = small, poorly fitted or top-dose-only effect; inactive = no such curve, though single readings can be large or run the other way. Potency is read from the fitted curve at half-maximal effect.

SMILES	L3MBTL1 block	JMJD2A Tudor inh	G9a block	BAZ2B inh	HP1b chromo inh
O=c1[nH]c(=S)[nH]c2sc3c(c12)CCCCCC3	-2%	?	2.2µM*	-27%	-6%
COC(=O)Nc1ccc([N+](=O)[O-])cc1OC	7%	-11%	14%	12%	23%
Cc1nnc(NC(=O)CCSCCC(=O)Nc2nnc(C)s2)s1	?	50µM*	50µM*	50µM*	-17%
Cc1cc(Cl)c2ccccc2n1	0%	0%	-8%[59 µM]	4%	42%
COc1ccc(Cn2nnnc2C(c2cccnc2)N2CCN(c3ccc(O)cc3)CC2)cc1 (configuration not stated)	-8%	?	?	-1%	?
NC(=O)Cn1c(=O)n(CCCCCC(=O)NCc2ccccc2)c(=O)c2sccc21	.	15%	4%[59 µM]	7%	41%
COc1ccc(C2NC(=O)N(C)C3=C2C(=O)N(c2cccc(C(=O)O)c2)C3)cc1 (configuration not stated)	.	?	-27%[59 µM]	-11%	19%
Cc1ccc(S(=O)(=O)Nc2ccc3c4c(cccc24)CC3)c(C)c1	.	-14%[11.4 µM]	.	.	48%
CSc1nccn1C(=O)c1ccccc1[N+](=O)[O-]	.	35µM*	35µM*	-31%	10%
CSc1ccc(-c2nc(O)c3cnccn23)cc1	-4%	-10%	40µM*	-23%	20%
N#CCCN(Cc1cccnc1)C(=S)NC1CC2C=CC1C2 (configuration not stated)	-2%	-11%	2%	3%	14%
CCC(=O)Nc1ccc2c(c1)C(=O)c1ccccc1C2=O	6%	-30%	?	-2%	6%
CCOC(=O)c1ccc(N=c2sc(C(=O)OC)cc(=O)n2CCCN2CCOCC2)cc1	.	?	50µM*	50µM*	-8%
Nc1nc(N)nc(-c2cc(O)ccc2O)n1	1%	-20%	13%[0.501 µM]	6%	38%
CC(=O)c1ccc(NC(=O)c2cc(-c3ccc(Cl)c(Cl)c3)on2)cc1	.	9%	7%[59 µM]	2%	28%
COC(=O)C1=C(CS(=O)(=O)c2ccc(C)cc2C)NC(=O)NC1c1ccc(C)cc1 (configuration not stated)	.	-20%	-43%[59 µM]	-13%	25%
C=CCn1c(SCC(=O)NC2CCCCC2)nnc1-c1ccccn1	.	-8%	10%	79µM*	32%
CCCCN(CC)C(=O)CSc1nc2n[nH]c(C)c2c(=N)n1-c1ccc(CC)cc1	.	-31%	5%[59 µM]	-10%	-3%
O=C(Nc1ccccc1C(=O)NCCCn1ccnc1)c1ccccc1	.	-23%	-16%	-5%	44%
Cc1ccc(-n2nc(C)c3c(C(=O)Nc4ccc(C)cc4Cl)cc(C)nc32)cc1	.	2%	6%[59 µM]	-8%[57.1 µM]	32%
CCCC1=Nc2cc(C(=O)N3CCCC3)ccc2Sc2ccc(C)cc21	.	18µM*	-6%	?	-12%
Cc1cc(C=O)c(C)n1-c1cc(C(=O)O)cc(C(=O)O)c1	5µM*	?	.	18µM*	25µM*
COc1ccc(C(=O)Nc2nc3n(n2)C(c2ccccc2)C=C(c2ccccc2)N3)cc1 (configuration not stated)	.	79µM*	25µM*	22µM*	39%
COc1ccc(S(=O)NC2CCCCC2)c(OC)c1C (configuration not stated)	3%	?	32µM*	1%	56%
COc1cc(-c2nc(S(=O)(=O)c3ccc(C)cc3)c(N(C)C)o2)cc(OC)c1OC	1%	?	3.5µM*	?	-17%
SMILES	L3MBTL1 block	JMJD2A Tudor inh	G9a block	BAZ2B inh	HP1b chromo inh
COc1ccc(C(=O)NCC(c2ccc3c(c2)OCO3)N2CCOCC2)cc1OC (configuration not stated)	.	0%	10%[59 µM]	0%	32%[57 µM]
S=c1nc(-c2cc(Cl)cc(Cl)c2)[nH][nH]1	5%	79µM*	22µM*	-5%	-1%
Cc1sc2ncn(CC(=O)N3CCN(c4ccccc4F)CC3)c(=O)c2c1S(=O)(=O)N1CCC(C)CC1	.	-13%	-19%[59 µM]	-2%	30%
CC(CN1CCN(C)CC1)OC(=O)c1ccc(Cl)cc1 (configuration not stated)	1%	?	?	-6%	28%
O=C(NN1CCOCC1)c1ccccc1F	.	-11%	.	0%	29%
O=C(CSc1nc2cc(S(=O)(=O)N3CCOCC3)ccc2o1)NC1CCCc2ccccc21 (configuration not stated)	2%[11.4 µM]	50µM*	?	-5%	-36%
CCC(=O)N1CCc2cc(S(=O)(=O)NC(CC(C)C)C(=O)Nc3cccc(C)c3C)ccc21 (configuration not stated)	.	3%	5%[59 µM]	.	36%
O=C1C=C(Nc2ccc(F)cc2)c2ccccc2C1=O	-19%	-26%	7.9µM*	?	-15%
COC(=O)/C=C/c1ccc(C(=O)NCC(=O)N[C@@H](CCC(=O)OC)C(=O)N[C@@H](CC(C)C)C(N)=O)cc1	.	.	26%[59 µM]	.	.
CC12CCC(=O)N1C(C(=O)Nc1nnc(SCc3ccccc3F)s1)CS2 (configuration not stated)	.	-20%	79µM*	-25%	22%[57 µM]
CCOC(=O)CNC(=O)N1CCN(S(=O)(=O)c2ccc3c(ccn3C)c2)CC1	.	-2%	14%[59 µM]	-1%	8%[57 µM]
CC(C)(C)c1cc(Cl)ccc1OCCn1ccnc1	-3%	5µM*	.	40µM*	?
N=C1S/C(=C\c2ccco2)C(=O)N1c1nccs1	?	-32%	35µM*	?	13%
Cn1c(=O)c2[nH]c(-c3ccccc3)c(O)c2n(C)c1=O	1%	-7%	2.2µM*	11%	26%
O=C(/C=C1\SC(=O)NC1=O)Nc1ccc(C(=O)O)cc1	.	-15%[11.4 µM]	.	-7%	41%
NCc1cc2c3c(c1)CCCN3CCC2	.	-11%	16µM*	50µM*	-1%
CCCCCCCCCCCCCCCCCCOC[C@H](COP(=O)([O-])OCC[N+](C)(C)C)OC(C)=O	.	.	35%[59 µM]	.	.
COC(=O)c1nn(-c2ccc(C)cc2)ccc1=O	0%[11.4 µM]	-14%	4%	-7%	39%
CC(C)N=C(NS(=O)(=O)c1ccc(Br)cc1)c1ccc(Cl)cc1	3%	-13%	-9%[0.501 µM]	8%	30%
COCCN(C(C)=O)c1nnc(-c2ccccn2)s1	-7%	-30%	-14%[59 µM]	56µM*	29%
COc1ccc(CCNc2nc(-c3ccccn3)cs2)cc1OC	.	?	?	22µM*	8%[57 µM]
COc1ccccc1/C=C/C(=O)NCC(=O)N/N=C/c1ccc(C)o1	.	-15%	45µM*	-1%	16%
Nc1cc(C(=O)O)ccc1N1CCCCC1	?	?	?	?	-21%
Cc1ccc(Cn2c(=O)n(Cc3ccccc3)c(=O)c3c(C)c(C)sc32)cc1	.	-11%	0%[59 µM]	1%	7%
Cc1ccc(N=Cc2sc(O)c3ccccc23)cc1	34%	14%[57.1 µM]	8.9µM*	33%	67%

Assay outcomes (PubChem BioAssay)
